In PubChem BioAssay (NCI):
“And” between values parts separate entries of the source, which are not always exact repeats. Equal values may be shown once. This is part of a sample that, as a whole, favours compounds with a hit. Of some 79,000 tested, about 15% had one in any assay. The source holds several records for some structures; these can differ, active in one and inactive in another. The source made the active and inactive calls. Rule as the data show it: active = growth inhibition above about 70%; inactive = the rest.

Columns and labels:
[1] = NCI Yeast Anticancer Drug Screen. Data for the rad50 strain (AID 155);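 also: 0% = growth of vehicle-only cultures of the same strain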; conditions: S. cerevisiae rad50 strain growth inhibition, stronger effect = higher value
How it was run: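 Genetically altered yeast (DNA repair pathway); compound treatment; growth inhibition vs vehicle ctrl.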

[2] = NCI Yeast Anticancer Drug Screen. Data for the mec2-1 strain (AID 157); conditions: S. cerevisiae mec2-1 strain, stronger effect = higher value
How it was run: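 mec2-1 yeast strain, carrying an alteration in DNA damage repair or cell cycle control, was exposed to compounds; growth inhibition was measured relative to vehicle-treated controls.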

[3] = NCI Yeast Anticancer Drug Screen. Data for the sgs1 mgt1 strain (AID 161);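 also: 0% = growth of cultures given vehicle only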; conditions: S. cerevisiae sgs1 mgt1 strain, stronger effect = higher value
How it was run: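 Yeast cells carrying a defined DNA-repair defect were exposed to test compounds. Growth inhibition was measured relative to vehicle-treated controls.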

[4] = NCI Yeast Anticancer Drug Screen. Data for the cln2 rad14 strain (AID 165);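 also: 0% = growth equal to vehicle treated cultures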; conditions: S. cerevisiae cln2 rad14 strain, stronger effect = higher value
How it was run: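 Yeast carrying cln2 and rad14 alterations (cell cycle control and DNA damage repair) were exposed to compounds. Growth inhibition was measured against vehicle-treated controls.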

[5] = NCI Yeast Anticancer Drug Screen. Data for the bub3 strain (AID 167); conditions: S. cerevisiae bub3 mutant strain, stronger effect = higher value
How it was run: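 Yeast carrying a defined mutation is treated with each compound, and growth is compared with that of vehicle-exposed cells to give inhibition.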

[6] = NCI Yeast Anticancer Drug Screen. Data for the mlh1 rad18 strain (AID 175); conditions: S. cerevisiae mlh1 rad18 strain growth inhibition, stronger effect = higher value
How it was run: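 Growth inhibition of the yeast strain was measured after compound exposure and expressed relative to vehicle-treated controls. The strain carries defined defects in DNA damage repair.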

[7] = at 5.0 µM (retest, dose inferred, filed as 0.5)
[8] = at 50.0 µM (retest, dose inferred, filed as 5.0)

Measured: growth inhibition

CCNC(=O)O/N=C1/C=C2CC[C@@H]3C(CC[C@@]4(C)C3CC[C@@H]4OC(=O)NCC)[C@@]2(C)CC1 (some centres undefined)
inactive: [1]; [8] 66% | [2]; [8] 45% | [4]; [8] 14% | [5]; [8] 58% | [6]; [8] 69%
active: [1]; [7] 94% | [1]; at 50.0 µM 97.8% | [2]; [7] 97% | [2]; at 50.0 µM 98.1% | [3]; [7] 97% | [3]; [8] 72% | [3]; at 50.0 µM 97.5% | [4]; [7] 96% | [4]; at 50.0 µM 96.2% | [5]; [7] 93% | [5]; at 50.0 µM 97.2% | [6]; [7] 97% | [6]; at 50.0 µM 97.5%

CC[C@H](C)c1occ2c(O)c(C(=O)O)c(=O)cc-2c1C
active: [1]; [8] 98% | [2]; [7] 71% | [2]; [8] 99% | [3]; [7] 99% | [3]; [8] 99% | [4]; [8] 99% | [5]; [7] 74% | [5]; [8] 99% | [6]; [7] 88% | [6]; [8] 98% | [6]; at 50.0 µM 81.2%
inactive: [1]; [7] 56% | [1]; at 50.0 µM 24.5% | [2]; at 50.0 µM -2.7% | [3]; at 50.0 µM 12.2% | [4]; [7] 31% | [4]; at 50.0 µM 3.2% | [5]; at 50.0 µM 12.2%

CN(C)C(=[Se])[Se]C(=[Se])N(C)C
active: [1]; [7] 95% | [1]; [8] 91% | [1]; at 50.0 µM 95.8% | [2]; [7] 96% | [2]; [8] 93% | [2]; at 50.0 µM 96% | [3]; [7] 93% | [3]; [8] 92% | [3]; at 50.0 µM 95.5% | [4]; [7] 84% | [4]; [8] 90% | [4]; at 50.0 µM 91% | [5]; [7] 93% | [5]; [8] 92% | [5]; at 50.0 µM 95.8% | [6]; [7] 96% | [6]; [8] 91% | [6]; at 50.0 µM 96.3%

O=C1c2ccccc2-c2c3c(cc4ccnc1c24)OCO3
inactive: [2]; [7] 57% | [3]; [7] 50% | [4]; [7] 37% | [5]; [7] 61%
active: [1]; [7] 96% | [1]; [8] 97% | [1]; at 50.0 µM 86.2% and 86.5% | [2]; [8] 96% | [2]; at 50.0 µM 84.8% and 88.2% | [3]; [8] 96% | [3]; at 50.0 µM 86.6% and 86.2% | [4]; [8] 95% | [4]; at 50.0 µM 81.7% and 87% | [5]; [8] 95% | [5]; at 50.0 µM 87.5% and 87.3% | [6]; [7] 73% | [6]; [8] 95% | [6]; at 50.0 µM 85.8% and 88%

S=c1[nH]c2ccccc2s1
4.95% (inactive) and 71.9% (active): [6]; at 50.0 µM
inactive: [1]; [7] -8% | [1]; [8] 45% | [1]; at 50.0 µM 3.25% and 53.4% | [2]; [7] -7% | [2]; [8] 52% | [2]; at 50.0 µM -22.3% and 30.1% | [3]; [7] -3% | [3]; [8] 51% | [3]; at 50.0 µM 15.8% and 62% | [4]; [7] -12% | [4]; [8] 1% | [4]; at 50.0 µM -11.1% and 11.7% | [5]; [7] -4% | [5]; [8] 29% | [5]; at 50.0 µM 8.85% and 55.8% | [6]; [7] -7% | [6]; [8] 38%

CC(=O)OCC1OC([S-])C(OC(C)=O)C(OC(C)=O)C1OC(C)=O.CC[PH+](CC)CC.CC[PH+](CC)CC.[Au].[Au] (centres undefined)
active: [1]; [7] 100% | [1]; [8] 99% | [1]; at 50.0 µM 89.8% | [2]; [7] 99% | [2]; [8] 99% | [2]; at 50.0 µM 92% | [3]; [7] 99% | [3]; [8] 99% | [3]; at 50.0 µM 92% | [4]; [7] 98% | [4]; [8] 99% | [4]; at 50.0 µM 91.3% | [5]; [7] 99% | [5]; [8] 99% | [5]; at 50.0 µM 89.9% | [6]; [7] 96% | [6]; [8] 98% | [6]; at 50.0 µM 90%

CCC(=O)O[C@H]1CC[C@H]2[C@@H]3CCC4=C/C(=N/OC(=O)c5cccc6c(=O)c7ccccc7[nH]c56)CC[C@]4(C)[C@H]3CC[C@]12C
inactive: [1]; [7] 29% | [1]; at 50.0 µM 53.8% | [2]; [7] 26% | [2]; [8] 31% | [3]; [7] -26% | [3]; [8] 52% | [4]; [7] -14% | [4]; [8] 43% | [4]; at 50.0 µM 47.1% | [5]; [7] 10% | [5]; [8] 66% | [6]; [7] 29% | [6]; [8] 40% | [6]; at 50.0 µM 17.6%
active: [1]; [8] 83% | [2]; at 50.0 µM 77.4% | [3]; at 50.0 µM 79.3% | [5]; at 50.0 µM 74.4%

CC(C)CCC[C@@H](C)[C@H]1CC[C@H]2[C@@H]3CC[C@H]4C[C@H](NCCCl)CC[C@]4(C)[C@H]3CC[C@]12C
inactive: [1]; [7] 28% | [1]; [8] 36% | [1]; at 50.0 µM 52% | [2]; [7] 15% | [2]; [8] 26% | [2]; at 50.0 µM 43.6% | [3]; [7] 40% | [3]; [8] 68% | [3]; at 50.0 µM 49.1% | [4]; [7] 28% | [4]; [8] 7% | [4]; at 50.0 µM 51% | [5]; [7] 45% | [5]; [8] 49% | [5]; at 50.0 µM 42.2% | [6]; [7] 22% | [6]; [8] 27% | [6]; at 50.0 µM 55%
